# A selection: hits, their analogues and other compounds. The true share with any hit is near 5.7%.
# hcDAF-12 act = H. contortus DAF-12 nuclear receptor activators, primary screen, cell-based, luminescence, HEK293, lit1-tk-luc reporter; HEK293 hcDAF-12 lit1-tk-luc reporter; 0% DMSO, 100% Δ7-dafachronic acid; activation, % at 6.8 µM; 370,000 compounds, 1.4% hits; AID 652067, 2013;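 active = activation above the mean of all tested compounds plus 3 SD, cut at about 5.5% in these data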
# AHR activator = AHR activators, primary screen, cell-based, luminescence, luciferase reporter, human; Aryl hydrocarbon receptor (Homo sapiens), P35869; activation, % at 5 µM; AID 2796, 2010; AHR-responsive luciferase reporter cells; 320,000 compounds, 2.5% hits; in the data active = activation above about 47%
# hgDAF-12 ag = H. glycines DAF-12 receptor agonists, primary screen, cell-based, luminescence, HEK293, GAL4 fusion, UAS-luciferase. 370,000 compounds, 1.8% hits. Nuclear hormone receptor DAF-12 (Heterodera glycines), GAL4 fusion. HEK293 GAL4-hgDAF12 UAS-luciferase reporter, agonist luminescence; normalized to butyrate control. activation, % at 6.8 µM;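 active = activation above a cutoff set at the mean of all screened compounds plus 3 SD, cut at about 10% in these data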
# ssDAF-12 act = S. stercoralis DAF-12 nuclear receptor activators, primary screen, cell-based, luminescence, HEK293, GRIP1 co-expression, lit1-tk-luc. 370,000 compounds, 1% hits. activation, % at 6.8 µM. HEK293 ssDAF-12/GRIP1 lit1-tk-luc reporter; % of 3 µM dafachronic acid response. AID 652126, 2013. Nuclear hormone receptor DAF-12 (Strongyloides stercoralis);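 active = activation above the mean over all tested compounds plus 3 SD, cut at about 0.9% in these data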
# DAX1 inh-1 = DAX1 (NR0B1) inhibitors on StAR promoter, primary screen, cell-based, luminescence, SF-1 (NR5A1), full-length DAX-1 | HEK293T StAR-luciferase reporter, SF-1/DAX-1 repression relief | inhibition, % at 6.8 µM | 370,000 compounds, 1.1% hits;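 active = inhibition above the mean over all tested compounds plus 3 SD, cut at about 3.6% in these data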;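 also: higher inhibition means more luminescence from relief of DAX-1 repression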
# DAX1 inh-2 = DAX1 (NR0B1) inhibitors, primary screen, cell-based, HEK293, Gal4-DAX1, luciferase luminescence; AID 504766, 2011; HEK293 Gal4-DAX1 luciferase reporter; inhibition, % at 6.75 µM; 340,000 compounds, 0.99% hits;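 active = inhibition above the mean over all tested compounds plus 3 SD, cut at about 4.2% in these data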;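 also: inhibition shows as a rise in luminescence from relieved DAX1 repression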
# DAX1 conf = DAX1 (NR0B1) inhibitors relieving SF-1 repression, confirmation, cell-based, luminescence, HEK293T, full-length DAX-1, SF-1 activated StAR promoter; 2,400 compounds, 87% hits; shares compounds with DAX1 inh-1; inhibition, % at 6.8 µM; HEK293T StAR-promoter luciferase reporter, SF-1/DAX-1 repression; AID 652134, 2013;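 active = inhibition above the average of every tested compound plus 3 SD, cut at about 3.8% in these data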
# Target sequence (P51843 whole entry, looked up): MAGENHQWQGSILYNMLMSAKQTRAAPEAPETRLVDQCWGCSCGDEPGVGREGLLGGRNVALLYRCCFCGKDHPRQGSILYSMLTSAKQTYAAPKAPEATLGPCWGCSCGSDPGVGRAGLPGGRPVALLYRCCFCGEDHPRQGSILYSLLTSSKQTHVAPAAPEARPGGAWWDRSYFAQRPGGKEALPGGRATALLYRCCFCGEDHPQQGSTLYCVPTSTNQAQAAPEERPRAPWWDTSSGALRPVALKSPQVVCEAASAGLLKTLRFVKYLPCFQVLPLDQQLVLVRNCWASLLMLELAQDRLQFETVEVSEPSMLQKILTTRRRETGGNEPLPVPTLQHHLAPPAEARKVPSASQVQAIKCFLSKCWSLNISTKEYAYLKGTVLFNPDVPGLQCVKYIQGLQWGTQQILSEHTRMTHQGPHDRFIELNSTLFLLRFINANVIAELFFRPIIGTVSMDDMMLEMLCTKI
# SF1 mutant ctr = StAR reporter signal changes without DAX1, counter-screen for DAX1 inhibitor project, cell-based, luminescence, AF-2 mutant SF-1, transactivation; shares compounds with DAX1 inh-1; HEK293 StAR-luciferase, SF-1 AF2 mutant; inhibition, % at 6.8 µM; 2,400 compounds, 78% hits; AID 652136, 2013;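 active = inhibition above the mean of all tested compounds plus 3 SD, cut at about 3% in these data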
# LXR ag = LXR agonists, Gal4 luciferase reporter, confirmation, counter-screen for hcDAF-12 agonist project, cell-based, luminescence, HEK293, H. contortus campaign. AID 743027, 2013. HEK293 Gal4-LXR tk-luc reporter, 24 h; normalized: DMSO 0%, positive control 100%. activation, % at 6.8 µM. shares compounds with hcDAF-12 act. 3,400 tested, under 10 active;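 active = mean percent activation of the reporter above a cutoff set as the average over tested compounds plus their standard deviation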
# hcDAF12 conf = H. contortus DAF-12 receptor agonists, confirmation, cell-based, luminescence, HEK293, lit1-tk-luc, triplicate; shares compounds with hcDAF-12 act; HEK293 hcDAF-12 lit1-tk-luc reporter; % of Δ7-dafachronic acid response; activation, % at 6.8 µM; 3,400 compounds, 61% hits; AID 743032, 2013;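 active = mean activation across triplicate tests above the threshold derived from the earlier primary screen, cut at about 5.5% in these data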
# hgDAF12 ag = H. glycines DAF-12 receptor agonists, confirmation, cell-based, luminescence, HEK293, GAL4-LBD fusion; shares compounds with hgDAF-12 ag; HEK293 GAL4-hgDAF12 luciferase reporter, agonist mode; percent of butyrate response; activation, % at 6.8 µM; 3,300 compounds, 80% hits; AID 743050, 2013;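 active = mean activation over triplicate wells above the hit cutoff derived from the earlier primary screen, cut at about 11% in these data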
# LXRb DAF12 ctr = LXR agonists, Gal4 luciferase reporter, confirmation, counter-screen for hgDAF-12 agonist project, cell-based, luminescence, HEK293, H. glycines campaign; shares compounds with hgDAF-12 ag; 24 h; activation, % at 6.8 µM; 3,300 tested, under 10 active;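 active = mean activation of the triplicate above a set limit carried over from the primary screen, none filed active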
# Numbers stand for hits; i = inactive; nt = no result given.
SMILES,hcDAF-12 act,AHR activator,hgDAF-12 ag,ssDAF-12 act,DAX1 inh-1,DAX1 inh-2,DAX1 conf,SF1 mutant ctr,LXR ag,hcDAF12 conf,hgDAF12 ag,LXRb DAF12 ctr
Nc1nnc(-c2ccc(F)cc2)s1,i,i,i,i,i,i,nt,nt,nt,nt,nt,nt
Cc1csc(-c2nc3ccccc3n2C(C(=O)NC(C)(C)C)c2cc3ccccc3o2)c1 (configuration not stated),9.4,nt,16,1.9,11,nt,6.6,6.0,i,11,18,i
O=C(Nc1ncccc1O)c1cc2ccccc2o1,8.6,i,39,i,27,i,27,14,i,i,29,i
Cc1cccc(-c2nc3cc(NC(=O)C4CCCO4)ccc3o2)c1 (configuration not stated),8.7,i,14,0.9,6.8,i,15,5.4,i,7.8,12,i
O=C(Cn1ccc([N+](=O)[O-])n1)N1CCc2ccccc21,i,i,i,i,i,i,nt,nt,nt,nt,nt,nt
N#C/C(=N\Nc1ccc(F)cc1)C(=N)N1CCCCC1,8.1,i,18,0.9,6.0,5.3,18,7.1,i,i,18,i
COc1ccc2oc(=O)c(C(=O)Nc3ccccc3O)cc2c1,6.1,i,19,i,5.6,i,11,6.8,nt,nt,16,i
COC(=O)c1[nH]c2ccc(Cl)cc2c1NC(=O)Oc1ccccc1,i,i,i,i,i,i,nt,nt,nt,nt,nt,nt
COc1ccc(/C=C/C(=O)NC(=S)N2CCOCC2)cc1,i,i,i,i,i,i,nt,nt,nt,nt,nt,nt
Cn1c(NNC(=O)CCC2CCCCC2)cc(=O)n(C)c1=O,i,i,i,i,i,i,nt,nt,nt,nt,nt,nt
Cc1ccc(-c2nc3cc(NC(=O)C(C)C)ccc3o2)cc1,7.9,i,13,1.3,5.1,i,14,4.4,i,i,15,i
C/C(CCC12CC3CC(CC(C3)C1)C2)=N\NC(N)=S,i,i,i,i,i,i,nt,nt,nt,nt,nt,nt
O=C(NC1=NCCS1)c1csc2ccccc12,8.3,i,17,1.1,4.5,i,12,8.1,i,10.0,19,i
C=CCN(C)CC#Cc1ccc(F)cc1,i,nt,i,i,i,nt,nt,nt,nt,nt,nt,nt
Cc1ccn2cc(-c3cc4ccccc4oc3=O)nc2c1,11,nt,24,1.7,12,i,12,4.7,i,6.9,12,i
NS(=O)(=O)c1ccc2nc(NC(=O)CS(=O)(=O)c3ccccc3)sc2c1,i,i,i,i,i,i,nt,nt,nt,nt,nt,nt
O=C(NNCc1ccccc1)c1ccccc1,i,nt,16,i,6.1,i,13,5.8,nt,nt,12,i
O=C1c2ccccc2C(=O)C1c1ccnc2ccccc12,24,62,21,5.1,5.3,i,i,i,i,18,i,i
COc1ccc(CNc2nc3c(c(=O)[nH]c(=O)n3C)n2Cc2ccccc2C)cc1,i,i,i,i,i,i,nt,nt,nt,nt,nt,nt
COc1ccc(CN=C2Nc3ccccc3CS2)cc1,i,i,14,1.2,4.7,i,11,7.2,nt,nt,17,i
O=C(CSc1cccc2cccnc12)OCC(=O)c1ccc(Br)cc1,i,i,i,i,i,i,nt,nt,nt,nt,nt,nt
NC(=O)/C(=C/c1ccc2c(c1)OCO2)NC(=O)c1ccco1,i,i,i,i,i,i,nt,nt,nt,nt,nt,nt
Cc1ccc(-c2nc3ccc(Cl)cn3c2Cc2cccc(F)c2)cc1,i,nt,21,i,6.5,nt,9.7,4.9,nt,nt,11,i
COc1ccc(-n2nc3cc(C)c(NC(C)=O)cc3n2)cc1,i,75,18,0.9,4.5,i,8.4,i,nt,nt,i,i
COc1ccc2nc(N3CCOCC3)cc(C)c2c1,i,i,17,i,5.8,i,12,6.3,nt,nt,14,i
O=C(Nc1ccc(N2CCCCC2)cc1)c1ccccc1,7.2,i,15,i,7.3,i,17,6.7,i,i,17,i
COc1ccc(-c2ccc(C(=O)Nc3ccccc3)c3occc23)c(C)c1,i,nt,20,i,6.7,nt,10,4.2,nt,nt,11,i
COc1ccc(/C=N/Nc2nc3ccccc3o2)cc1O,12,i,15,i,5.5,i,5.4,i,i,6.6,i,i
O=C1NC[C@@H](CCCCN2CCN(CCc3ccccc3)C(=O)C2=O)N(CCc2ccc(O)cc2)C1=O,i,nt,i,i,i,nt,nt,nt,nt,nt,nt,nt
